Active and inactive are the calls of the source. How the source made its calls: active means hit-call score of the fitted dose curve at least 0.9, where 1 is the maximum; inactive means score below 0.9.

What is called AC50 is the midpoint of the concentration-response curve, whichever way the signal moves.

Hypoxia-inducible factor 1-alpha (Homo sapiens), sequence (Q16665 whole entry, looked up): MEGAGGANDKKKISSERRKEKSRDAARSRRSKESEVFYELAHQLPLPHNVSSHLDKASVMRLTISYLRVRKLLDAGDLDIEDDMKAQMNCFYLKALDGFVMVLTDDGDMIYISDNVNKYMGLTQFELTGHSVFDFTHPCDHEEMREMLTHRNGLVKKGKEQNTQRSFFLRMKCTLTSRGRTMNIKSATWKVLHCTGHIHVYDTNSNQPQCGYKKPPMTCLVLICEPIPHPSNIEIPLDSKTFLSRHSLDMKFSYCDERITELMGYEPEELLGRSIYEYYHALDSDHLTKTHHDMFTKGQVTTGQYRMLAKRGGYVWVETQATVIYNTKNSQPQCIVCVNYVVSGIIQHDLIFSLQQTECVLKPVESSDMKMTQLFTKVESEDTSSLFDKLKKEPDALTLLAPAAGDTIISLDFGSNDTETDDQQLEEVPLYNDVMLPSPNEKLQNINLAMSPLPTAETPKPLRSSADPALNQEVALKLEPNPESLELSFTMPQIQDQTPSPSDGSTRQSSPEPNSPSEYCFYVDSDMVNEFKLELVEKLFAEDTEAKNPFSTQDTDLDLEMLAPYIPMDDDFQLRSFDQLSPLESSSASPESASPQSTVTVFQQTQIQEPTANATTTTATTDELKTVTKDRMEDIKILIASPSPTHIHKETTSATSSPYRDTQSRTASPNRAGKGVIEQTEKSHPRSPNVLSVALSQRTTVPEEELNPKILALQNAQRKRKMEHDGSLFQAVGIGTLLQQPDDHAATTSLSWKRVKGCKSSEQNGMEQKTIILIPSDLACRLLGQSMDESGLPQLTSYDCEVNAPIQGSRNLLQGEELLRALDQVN

Read-out in the assay: Hypoxia-inducible factor 1-alpha (Homo sapiens) (UniProt Q16665)
The assay is described as follows: LTEA_HepaRG_HIF1A: Life Technologies and Expression Analysis (LTEA) Assay for Hypoxia-inducible factor 1 (HIF1A) Trancription factor using HepaRG (AID 2283503).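 Further: HIF1A transcript by TaqMan qRT-PCR normalized to ACTB GAPDH and POLR2A.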 The note with it: mRNA level, 48 h; actives raise or lower the signal. As for the experimental part: LTEA_HepaRG is a cell based, multiplexed-readout assay that uses HepaRG, a human liver cell line, with measurements taken at 48 hours after chemical dosing on a 96-well plate.LTEA_HepaRG_HIF1A is one of 102 assay component(s) measured in the LTEA HepaRG cell culture assay. It is a marker of Cell proliferation, survival, death.Data from the assay component LTEA_HepaRG_HIF1A was analyzed into 1 endpoint. This assay endpoint, LTEA_HepaRG_HIF1A, was analyzed with bidirectional fitting relative to DMSO as the negative control and baseline of activity. Using a type of inducible reporter, measures of mRNA induction for gain or loss-of-signal activity can be used to understand regulation of transcription factor activity. To generalize the intended target to other relatable targets, this assay endpoint is annotated to the dna binding intended target family, where the subfamily is basic helix-loop-helix protein.
A total of 1060 chemcials from the ToxCast library were tested in eight-point concentration-response experiments. Cell culture and cytotoxicity assays were conducted at Thermo Fisher Scientific's Custom Services facility (Madison, WI). A single lot of human HepaRG cells (Thermo Fisher Scientific, Frederick, MD) was used for the cell culture experiments. 96-well format collagen type I coated plates of human HepaRG cells were prepared using established methods. Briefly, cryopreserved HepaRG cells were thawed, plated at a density of approximately 100,000 cells/well in HepaRG Thaw, Plate, and General Purpose media (HPRG770, Thermo Fisher Scientific), and incubated for 48 hours. 0.5% DMSO was selected as vehicle control to balance the requisite need of DMSO in HepaRG cultures to maintain differentiation (for example, baseline metabolism, proportions of hepatocytes vs. cholangiocytes), while enabling further hepatic receptor pathway activation (for example, PXR and CAR) in response to chemical exposure. 48 hours after plating, the culture medium was replaced with HepaRG Serum-Free Incudtion Media. Cells were exposed to each test chemical in duplicate and maintained in CO2 incubators for another 48 hours. Chemical plates were thawed to room temperature and 200x concentrations of treatment groups were prepared. 8-point conentration-reponse curves were made with the highest exposure at 100 uM, followed by half-log dilutions, all in 0.5% DMSO. Each test plate contained variouse controls, induction positive controls (1mM phenobarbital), cytotoxicity positive controls ([…] aflatoxin B1), vehicle controls (0.5% DMSO), and total lysis controls (0.5% DMSO). Cell morphology images were taken using an Essen IncuCyte FLR automated microscope, with six 96-well plates imaged in about 24 minutes. Images were captured and exported and JPEG files. Spent culture media was transfered to black-well plates for the LDH assay, and remaining media was sorted at -80 C for later use. Cells were treated with RLT buffer and frozen until shipped for gene expression analysis. Total RNA was isolated from the cell suspension in 75 uL of Buffer RLT (Qiagen, Germantown, MD 20874) by Quintiles/Expression Analysis (Durham, NC) using a custom isolation procedure. Total RNA from each plate well was transferred to a preamplification plate. Fluidigm's 96.96 Dynamic ArrayTM (Fluidigm, Amsterdam, the Netherlands) technology was used for gene expression analyses by quantitative reverse transcription polymerase chain reaction (qRT-PCR, performed by Quintiles/Expression Analysis, Durham, NC)89. Standard TaqManTM Assays (Applied Biosystems/ThermoFisher Scientific, Foster City, CA) were used to assess the expression of 93 genes selected based on their selectivity and sensitivity to important hepatic receptors known to be modulated by environmental chemicals; importance in human hepatocyte functionality; and hepatotoxicity. […]
As for `N=C(N)c1ccc(OCCCCCOc2ccc(C(=N)N)cc2)cc1`, the AC50 is 4.28 µM (active). Still for that read-out and setting: then `CCCCc1oc2ccccc2c1C(=O)c1cc(I)c(OCCN(CC)CC)c(I)c1`, with 64.5 µM (active). Regarding `O=C1NS(=O)(=O)c2ccccc21`, the compound was classed as inactive. Turning to `Cc1[nH]nc2c1N=C(c1ccccc1Cl)c1cc([N+](=O)[O-])ccc1N2`, the compound was classed as inactive.

As to `CCCCCCCCCCCCOS(=O)(=O)O`, the compound was classed as inactive. In the case of `O=C(c1ccccc1)c1ccccc1`, the call was inactive. As for `CCCCCCCCCCCCCCC`, the compound was called inactive. The same measure, in the same setting: as for `CS(=O)(=O)c1ccc([C@@H](CC2CCCC2)C(=O)Nc2cnccn2)cc1Cl`, the entry is “inactive”; as for `OCC(CO)(CBr)CBr`, “inactive”. On the same count and under the same terms, then `CCCCC(CC)C(=O)O` (stereo unspecified), with “inactive”. Regarding `CCCCC=O`, the outcome was inactive.
